Bioassay records (PubChem)
In the library only some 15% were active in any assay of this set; here they are far more common.
Sm TGR block: qHTS Assay for the Inhibitors of Schistosoma Mansoni Peroxiredoxins. Schistosoma mansoni thioredoxin glutathione reductase (TGR), Q962Y6. purified TGR, DTNB reduction, TNB absorbance 405 nm. Potency, µM (titrated, usually from 114 µM), actives largely listed as inhibitors. 3% of 360,000 active. AID 485364, 2010; further: nearly all actives have a fitted effect of over 60% in size
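Kinetic colorimetric format: TGR-catalysed, NADPH-driven DTNB reduction monitored via TNB absorbance. Enzyme dispensed at 20 nM; compound exposure 15 min at room temperature before reaction start.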
SARS PLpro yeast: qHTS of Yeast-based Assay for SARS-CoV PLP. Potency, µM (highest dose often 32.9 µM), actives largely listed as activators. 0.19% of 330,000 active. AID 485353, 2010. S. cerevisiae expressing SARS-CoV PLpro, growth rescue; calls by dose curve; further: nearly all actives have a fitted effect of over 55% in size
HCV inh: qHTS Assay for Inhibitors of Hepatitis C Virus (HCV). Huh7.5.1 HCVcc-Cre infection, luciferase reporter, 44 h. Potency, µM (series often up to 41.8 µM), actives largely listed as inhibitors. 3.4% of 340,000 active. AID 651820, 2012
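After 44 h co-culture of compound, cells and HCVcc-Cre (~0.5 moi), substrate is added for 15 min at room temperature and luciferase measured over 15 sec. Cells were seeded at 1,000/well and pre-cultured 4 h.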
HCMV inh: qHTS Assay for inhibitors of the human cytomegalovirus (HCMV); HFF cells, HCMV-luciferase reporter, 72 h; stronger effect = lower value; activity change, negative = inhibition, % at 57.5 µM; 4.5% of 410,000 active; AID 1259415, 2018; in the data active means activity change below about -60%; inconclusive means no clear call, values can overlap the other calls; inactive means above about -39%
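HFF cells seeded 16 h at 37C, treated with compounds, infected with luciferase-reporter HCMV at MOI 1 PFU/cell; luciferase read at 72 h post infection, normalized to buffer-only and Salinomycin controls.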
Pf growth 48h: Primary qHTS for delayed death inhibitors of the malarial parasite plastid, 48 hour incubation; P. falciparum luciferase growth in erythrocytes, 48 h; 5.9% of 310,000 active; Potency, µM (highest dose often 28.7 µM), hits mostly inhibitors
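Growth was read as firefly luciferase luminescence after a 48 h, 37 C, 5% CO2 exposure of compounds to reporter-bearing P. falciparum cultures (0.1% parasitemia, 2% hematocrit final) in Albumax-supplemented RPMI 1640.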
Pf growth 96h: Primary qHTS for delayed death inhibitors of the malarial parasite plastid, 96 hour incubation; P. falciparum luciferase reporter growth, 96 h; Potency, µM (series often up to 28.7 µM), hits mostly inhibitors; 6.9% of 320,000 active
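P. falciparum expressing integrated firefly luciferase, in erythrocytes at 2% hematocrit, 0.05% parasitemia, incubated with compounds 96 h at 37 C, 5% CO2. Growth inhibition read as loss of luminescence; two-generation exposure targets delayed-death apicoplast inhibitors.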
Large screens that a line does not name were inactive. Unless noted, the call rests on the fitted dose curve; in most records, active means well fitted curve in the direction sought with a large enough effect; inconclusive means small, poorly fitted or top-dose-only effect, or another doubt; inactive means no such curve, though single readings can be large; an effect the other way counts as inactive or inconclusive.

COc1cc(C(CC(=O)NCc2ccccc2)N2Cc3ccccc3C2=O)cc(OC)c1OC (stereo not given)	none (no result: SARS PLpro yeast, HCV inh, Pf growth 48h, Pf growth 96h)
O=C(Nc1cc(Cl)ccc1N1CCOCC1)c1ccco1	HCV inh inconclusive, Pf growth 96h inconclusive
CC(C)N1CCC1(C)C(=O)Nc1ccc(-n2cccc2)cc1 (stereo not given)	none (no result: Sm TGR block, SARS PLpro yeast, HCV inh, Pf growth 48h, Pf growth 96h)
CN1CCN(CC(=O)N2c3ccccc3C(C)(c3ccccc3)CC2(C)C)CC1 (stereo not given)	HCV inh inconclusive, Pf growth 48h inconclusive, Pf growth 96h 10µM (no result: HCMV inh)
CS(=O)(=O)N1CCc2cc(-c3csc(NC(=O)C(c4ccccc4)c4ccccc4)n3)ccc21	Pf growth 48h 13.1µM (no result: Pf growth 96h)
CCc1nnc(NC(=O)C(C)Sc2ccccc2)s1 (stereo not given)	none (no result: Pf growth 48h)
CCn1c(CNC(=O)c2ccco2)nnc1SCC(=O)c1ccccc1	HCMV inh -61.8
Cc1ccc(-n2nc(C)c3c2OC(N)=C(C#N)C3c2ccc(C)o2)cc1 (stereo not given)	Sm TGR block 22µM, Pf growth 96h inconclusive
CO/N=C/C(C#N)=C/c1cc(C(=O)c2ccccc2)cn1C	HCV inh 10µM, Pf growth 48h inconclusive, Pf growth 96h 2.94µM
CCCN1C(=O)c2[nH]nc(-c3ccccc3O)c2C1c1ccc(OCc2ccccc2)c(OC)c1 (stereo not given)	HCMV inh -84.1 (no result: SARS PLpro yeast, HCV inh, Pf growth 48h, Pf growth 96h)
CC1CCN(S(=O)(=O)c2ccc3c4c2CC(=O)N4CC(C)S3)CC1 (stereo not given)	Pf growth 48h 8.28µM
NC(Cc1ccc(C(F)(F)F)cc1)c1csc(Nc2cc(Oc3ccccc3)ncn2)n1 (stereo not given)	none (no result: Sm TGR block, SARS PLpro yeast, HCV inh, Pf growth 48h, Pf growth 96h)
Cn1nc(C(F)(F)F)c(-c2ccccc2)c1NC(=O)c1cccnc1	Pf growth 48h inconclusive, Pf growth 96h inconclusive
Cc1ccc(CN2CCN(Cc3ccc4cc(F)ccc4n3)CC2CCO)o1 (stereo not given)	Sm TGR block 18µM, Pf growth 96h inconclusive
C#CCOCCOCCOCCNc1nc(N2CCN(C(=O)Cn3cc(CCCN=C(N)N)nn3)CC2)nc(N2CCN(C(=O)[C@H]([C@@H](C)CC)n3cc(CCCN=C(N)N)nn3)CC2)n1	Sm TGR block inconclusive, Pf growth 48h 1.17µM, Pf growth 96h 0.037µM (no result: HCMV inh)
Cc1nc(Cl)c(Cl)n1CCOc1ccccc1	Pf growth 48h 8.3µM, Pf growth 96h inconclusive
CCN1CCN(Cc2ccc(NC(=O)c3ccc(C)c(NC(=O)c4ccnnc4)c3)cc2C(F)(F)F)CC1	Pf growth 96h inconclusive
N#C/C(=N\Nc1ccc(Cl)cc1)C(N)=S	HCV inh inconclusive, HCMV inh -92.4, Pf growth 96h inconclusive
O=C(Cc1nc(=O)c2ccccc2s1)Nc1ccccc1	HCMV inh -106
COc1cccc(C(=O)Nc2ccc3nc(SCC(=O)N4CCOCC4)sc3c2)c1	none (no result: SARS PLpro yeast, HCV inh, Pf growth 48h, Pf growth 96h)
Cc1cc(C)c(/C=N/NC(=O)c2nnn(-c3nonc3N)c2CN2CCC(C)CC2)c(C)c1	HCV inh inconclusive, Pf growth 48h inconclusive
COc1cc(C)ccc1OCCOCCOc1ccccc1Br	HCV inh inconclusive, Pf growth 96h 2.62µM
COc1ccc(CC(=O)N/N=C\c2cc(Br)c(O)c(Br)c2)cc1	Pf growth 96h inconclusive
C=CCNC(=S)NNC(=O)c1ccc(C)c(Cl)c1	none (no result: Sm TGR block)
Cc1ccc(S(=O)(=O)c2c(N)n(Cc3ccco3)c3nc4ccccc4nc23)cc1	Sm TGR block inconclusive, HCV inh inconclusive, Pf growth 48h inconclusive, Pf growth 96h 10.4µM (no result: HCMV inh)
CN(Cc1cccc(Cl)c1Cl)C(=O)c1cc(S(=O)(=O)N2CCOCC2)ccc1F	none (no result: Sm TGR block, Pf growth 48h, Pf growth 96h)
O=C(NNC(=O)C1CC=CCC1)c1ccccc1Cl (stereo not given)	none
